This passage reports phenotypically active results from the supplement of paper PMC7411054.

Structures are written as SMILES. Counter-ions that a name gives are not always drawn.

The test system of the first test is HepG2-TP53BP1-CLTA. The test can be described thus: phenotypically active (imaging signature differs from DMSO and reproducible) at any of 0.3-9 uM (binary (1 = active, 0 = inactive)); higher = active. The conditions noted are these: treatment time: 24 h. The method, boiled down: (§1)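 Each of fifteen gene-edited A549, HepG2 and WPMY1 reporter lines, marked with BFP for segmentation and GFP and RFP/FusionRed, was treated in four wells at 0.3, 1, 3 or 9 µM for 24 h prior to live imaging. Normalisation of per-well live-cell features used solvent control wells. Deviation needed ≥3 of 4 wells beyond the 95th percentile of control Euclidean distances, and reproducibility needed a median replicate Pearson correlation above the 95th percentile of non-replicates. Both were required for phenotypic activity.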
`O=C(CCCCCCC(=O)Nc1ccc([C@H]2O[C@@H](CSc3nc(-c4ccccc4)c(-c4ccccc4)o3)C[C@@H](c3ccc(CO)cc3)O2)cc1)NO` [Tubacin]: the phenotypically active was 0 (inactive).
On the same count and under the same terms, for `CC1CNCCN1S(=O)(=O)c1cccc2cnccc12` (stereo not drawn) [H-7 dihydrochloride] the value was 0 (inactive); for `COc1cc(OC)c2c(=O)[nH]c(-c3cc(C)c(OCCO)c(C)c3)nc2c1` [apabetalone], 0 (inactive); for `CC1(CN2CCC(n3c(=O)[nH]c4ccccc43)CC2)OCc2ccccc2-n2cccc21` (stereo not drawn), 0 (inactive).
The same measure, in the same setting: in the case of `N#Cc1ccc2ncnc(NCCc3ccccc3)c2c1` [Senexin A] it was 0 (inactive).
Turning to `Nc1ccc(N=Nc2ccccc2)c(N)n1` [phenazopyridine], the phenotypically active was 0 (inactive).
Take `O=C(CCCCCCC(=O)NO)NO`: the phenotypically active was 0 (inactive).
In the case of `CC(C)(C)c1ccc(C(O)CCCN2CCC(C(O)(c3ccccc3)c3ccccc3)CC2)cc1` (stereo not drawn) [terfenadine], the phenotypically active was 0 (inactive).
For the molecule `COc1ccccc1C(=O)Nc1cc2c(cc1N1CCCC1)n(C)c(=O)n2C`, the phenotypically active was 0 (inactive).
Regarding `CCC(=O)N1CCOc2c(cc(-c3ccc(OC)c(OC)c3)cc2OC[C@H]2CCCN(C)C2)C1`, the phenotypically active is 0 (inactive).
For `CCc1nc(-c2cccc(C)c2)c(-c2ccnc(NC(=O)c3ccccc3)c2)s1`, the phenotypically active is 1 (active).
Turning to `Cc1ccc(S(=O)(=O)n2c(N)nc3ccccc32)cc1`, the phenotypically active is 0 (inactive).
Turning to `Cc1ccc(NC(=O)c2cccc(C(C)(C)C#N)c2)cc1Nc1ccc2ncn(C)c(=O)c2c1`, the phenotypically active was 1 (active).
The same measure, in the same setting: in the case of `Cn1cc(-c2cnc3ccc4ccc(CS(=O)(=O)NCc5ccccn5)cc4c(=O)c3c2)cn1` it was 0 (inactive); in that of `O=C1c2c(O)cccc2Cc2cccc(O)c21` [anthralin], 0 (inactive).
On the same count and under the same terms, for `COc1cc2c(cc1OC)-c1c/c(=N/c3c(C)cc(C)cc3C)n(C)c(=O)n1CC2` [Trequinsin hydrochloride] the value was 0 (inactive); for `O=C(Nc1ccncc1)c1cc([N+](=O)[O-])ccc1Cl`, 1 (active).
As for `Nc1ncnc2c1c(-c1ccc(Oc3ccccc3)cc1)nn2C1CCCC1`, the phenotypically active is 0 (inactive).
As for `O=C(Nc1ccc(CN2CCOCC2)cc1)c1ccc(-c2cccc(Cl)c2)o1`, the phenotypically active was 0 (inactive).
In the case of `O=C(/C=C/c1ccc2ccccc2n1)c1ccncc1`, the phenotypically active was 0 (inactive).
Turning to `CNCC[C@H](Oc1cccc2ccccc12)c1cccs1` [duloxetine], the phenotypically active was 0 (inactive).
Consider `CNC(=O)c1cc(Oc2ccc(NC(=O)Nc3ccc(Cl)c(C(F)(F)F)c3)c(F)c2)ccn1` [regorafenib], for which the phenotypically active was 1 (active).
Consider `NC(=O)[C@@H](CCC(F)(F)F)N(Cc1ccc(-c2ncon2)cc1F)S(=O)(=O)c1ccc(Cl)cc1` [avagacestat], for which the phenotypically active is 0 (inactive).
With `CCC(C)(C)C(=O)O[C@H]1C[C@@H](C)C=C2C=C[C@H](C)[C@H](CC[C@@H]3C[C@@H](O)CC(=O)O3)[C@H]21` [Simvastatin], the phenotypically active is 1 (active).
Take `Nc1cc(N)c(N)cc1N` [FAK Inhibitor 14]: the phenotypically active was 1 (active).
For the molecule `Cc1ccc(S(=O)(=O)c2ccc([N+](=O)[O-])o2)cc1`, the phenotypically active is 0 (inactive).
Same read-out and setting: for `Fc1ccccc1Nc1nc2nonc2nc1Nc1ccccc1F` the value was 1 (active).
As to `Cc1ccc(O)c([C@H](CCN(C(C)C)C(C)C)c2ccccc2)c1` [Tolterodine L-tartrate], the phenotypically active was 0 (inactive).
Regarding `O=c1cc(-c2ccccc2)oc2cc(O)cc(O)c12` [Chrysin], the phenotypically active was 0 (inactive).
Turning to `COc1cc2nccc(Oc3ccc(NC(=O)C4(C(=O)Nc5ccc(F)cc5)CC4)cc3)c2cc1OC`, the phenotypically active is 0 (inactive).
Take `CC(C)c1nc(CN(C)C(=O)N[C@H](C(=O)N[C@@H](Cc2ccccc2)C[C@H](O)[C@H](Cc2ccccc2)NC(=O)OCc2cncs2)C(C)C)cs1` [ritonavir]: the phenotypically active was 0 (inactive).
Turning to `CC[C@H](CO)Nc1nc(Nc2cccc(-c3ccccn3)c2)c2ncn(C(C)C)c2n1` [(R)-DRF053 dihydrochloride], the phenotypically active was 1 (active).
With `CN1c2ccc([N+](=O)[O-])cc2N=C(c2ccc(C(=O)O)cc2)c2cc3c(cc21)C(C)(C)CCC3(C)C`, the phenotypically active was 0 (inactive).
Consider `COc1ccc(CCc2nc3cc(-c4c(C)noc4C)ccc3n2C[C@H](C)N2CCOCC2)cc1Cl`, for which the phenotypically active is 1 (active).
On to `CCOC(=O)c1c2c3c(cccc3[nH]c1=O)C(=O)c1ccccc1-2`, for which the phenotypically active is 1 (active).
For the molecule `CCN1/C(=C/C(C)=O)Sc2ccc(O)cc21`, the phenotypically active was 0 (inactive).
With `CC(C)(C)n1nc(-c2ccc(Cl)cc2)c2c(N)ncnc21`, the phenotypically active was 1 (active).
Same read-out and setting: in the case of `O=S(=O)(c1cccc2cnccc12)N1CCNCC1` it was 1 (active).
Take `CC(C)c1c(C(=O)Nc2ccccc2)c(-c2ccccc2)c(-c2ccc(F)cc2)n1CC[C@@H](O)C[C@@H](O)CC(=O)O` [atorvastatin]: the phenotypically active was 1 (active).

The test system of the next test is HepG2-TUBA1B-RELA. The description is as above. The conditions noted are these: treatment time: 24 h. In short, it runs like this:
as §1
As for `O=C(CCCCCCC(=O)Nc1ccc([C@H]2O[C@@H](CSc3nc(-c4ccccc4)c(-c4ccccc4)o3)C[C@@H](c3ccc(CO)cc3)O2)cc1)NO` [Tubacin], the phenotypically active is 0 (inactive).
For the molecule `CC1CNCCN1S(=O)(=O)c1cccc2cnccc12` (stereo not drawn) [H-7 dihydrochloride], the phenotypically active is 1 (active).
On to `COc1cc(OC)c2c(=O)[nH]c(-c3cc(C)c(OCCO)c(C)c3)nc2c1` [apabetalone], for which the phenotypically active is 0 (inactive).
As to `CC1(CN2CCC(n3c(=O)[nH]c4ccccc43)CC2)OCc2ccccc2-n2cccc21` (stereo not drawn), the phenotypically active is 0 (inactive).
On the same count and under the same terms, for `N#Cc1ccc2ncnc(NCCc3ccccc3)c2c1` [Senexin A] the value was 0 (inactive); for `Nc1ccc(N=Nc2ccccc2)c(N)n1` [phenazopyridine], 0 (inactive); for `O=C(CCCCCCC(=O)NO)NO`, 0 (inactive).
On to `CC(C)(C)c1ccc(C(O)CCCN2CCC(C(O)(c3ccccc3)c3ccccc3)CC2)cc1` (stereo not drawn) [terfenadine], for which the phenotypically active was 1 (active).
On the same count and under the same terms, in the case of `COc1ccccc1C(=O)Nc1cc2c(cc1N1CCCC1)n(C)c(=O)n2C` it was 0 (inactive).
Regarding `CCC(=O)N1CCOc2c(cc(-c3ccc(OC)c(OC)c3)cc2OC[C@H]2CCCN(C)C2)C1`, the phenotypically active was 1 (active).
For `CCc1nc(-c2cccc(C)c2)c(-c2ccnc(NC(=O)c3ccccc3)c2)s1`, the phenotypically active is 1 (active).
Regarding `Cc1ccc(S(=O)(=O)n2c(N)nc3ccccc32)cc1`, the phenotypically active was 0 (inactive).
Regarding `Cc1ccc(NC(=O)c2cccc(C(C)(C)C#N)c2)cc1Nc1ccc2ncn(C)c(=O)c2c1`, the phenotypically active was 1 (active).
For the molecule `Cn1cc(-c2cnc3ccc4ccc(CS(=O)(=O)NCc5ccccn5)cc4c(=O)c3c2)cn1`, the phenotypically active is 0 (inactive).
For the molecule `O=C1c2c(O)cccc2Cc2cccc(O)c21` [anthralin], the phenotypically active was 0 (inactive).
Still for that read-out and setting: for `COc1cc2c(cc1OC)-c1c/c(=N/c3c(C)cc(C)cc3C)n(C)c(=O)n1CC2` [Trequinsin hydrochloride] the value was 0 (inactive); for `O=C(Nc1ccncc1)c1cc([N+](=O)[O-])ccc1Cl`, 1 (active); for `Nc1ncnc2c1c(-c1ccc(Oc3ccccc3)cc1)nn2C1CCCC1`, 0 (inactive).
As to `O=C(Nc1ccc(CN2CCOCC2)cc1)c1ccc(-c2cccc(Cl)c2)o1`, the phenotypically active is 1 (active).
With `O=C(/C=C/c1ccc2ccccc2n1)c1ccncc1`, the phenotypically active was 1 (active).
The same measure, in the same setting: in the case of `CNCC[C@H](Oc1cccc2ccccc12)c1cccs1` [duloxetine] it was 0 (inactive); in that of `CNC(=O)c1cc(Oc2ccc(NC(=O)Nc3ccc(Cl)c(C(F)(F)F)c3)c(F)c2)ccn1` [regorafenib], 1 (active); in that of `NC(=O)[C@@H](CCC(F)(F)F)N(Cc1ccc(-c2ncon2)cc1F)S(=O)(=O)c1ccc(Cl)cc1` [avagacestat], 0 (inactive).
In the case of `CCC(C)(C)C(=O)O[C@H]1C[C@@H](C)C=C2C=C[C@H](C)[C@H](CC[C@@H]3C[C@@H](O)CC(=O)O3)[C@H]21` [Simvastatin], the phenotypically active is 1 (active).
Turning to `Nc1cc(N)c(N)cc1N` [FAK Inhibitor 14], the phenotypically active is 1 (active).
Turning to `Cc1ccc(S(=O)(=O)c2ccc([N+](=O)[O-])o2)cc1`, the phenotypically active is 1 (active).
`Fc1ccccc1Nc1nc2nonc2nc1Nc1ccccc1F`: the phenotypically active is 1 (active).
Same read-out and setting: for `Cc1ccc(O)c([C@H](CCN(C(C)C)C(C)C)c2ccccc2)c1` [Tolterodine L-tartrate] the value was 0 (inactive); for `O=c1cc(-c2ccccc2)oc2cc(O)cc(O)c12` [Chrysin], 0 (inactive); for `COc1cc2nccc(Oc3ccc(NC(=O)C4(C(=O)Nc5ccc(F)cc5)CC4)cc3)c2cc1OC`, 0 (inactive).
On the same count and under the same terms, in the case of `CC(C)c1nc(CN(C)C(=O)N[C@H](C(=O)N[C@@H](Cc2ccccc2)C[C@H](O)[C@H](Cc2ccccc2)NC(=O)OCc2cncs2)C(C)C)cs1` [ritonavir] it was 0 (inactive); in that of `CC[C@H](CO)Nc1nc(Nc2cccc(-c3ccccn3)c2)c2ncn(C(C)C)c2n1` [(R)-DRF053 dihydrochloride], 1 (active).
On to `CN1c2ccc([N+](=O)[O-])cc2N=C(c2ccc(C(=O)O)cc2)c2cc3c(cc21)C(C)(C)CCC3(C)C`, for which the phenotypically active is 1 (active).
Consider `COc1ccc(CCc2nc3cc(-c4c(C)noc4C)ccc3n2C[C@H](C)N2CCOCC2)cc1Cl`, for which the phenotypically active is 1 (active).
Turning to `CCOC(=O)c1c2c3c(cccc3[nH]c1=O)C(=O)c1ccccc1-2`, the phenotypically active is 0 (inactive).
In the case of `CCN1/C(=C/C(C)=O)Sc2ccc(O)cc21`, the phenotypically active was 0 (inactive).
Regarding `CC(C)(C)n1nc(-c2ccc(Cl)cc2)c2c(N)ncnc21`, the phenotypically active is 0 (inactive).
On to `O=S(=O)(c1cccc2cnccc12)N1CCNCC1`, for which the phenotypically active is 1 (active).
Consider `CC(C)c1c(C(=O)Nc2ccccc2)c(-c2ccccc2)c(-c2ccc(F)cc2)n1CC[C@@H](O)C[C@@H](O)CC(=O)O` [atorvastatin], for which the phenotypically active was 1 (active).
